An excerpt weighted towards active compounds, which were near 1.5% of everything screened.
gsp antag: qHTS for Antagonists of gsp, the Etiologic Mutation Responsible for Fibrous Dysplasia/McCune-Albright Syndrome: qHTS; 0.4% of 340,000 active; Potency, µM (series often up to 76.9 µM), hits mostly inhibitors; gsp-mutant cells, cAMP HTRF, 30 min; calls by dose curve; cell line not stated here;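 also: intracellular cAMP measured with PDE inhibitor Ro 20-1724 present during compound exposure; nearly all actives have a fitted effect of over 65% in size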
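Measurement of cellular cAMP by homogeneous time-resolved fluorescence following a 30 min compound exposure at 37C. The PDE inhibitor […] was present throughout; the assay buffer was DPBS with 0.05% BSA and 0.005% Tween 20.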
BRCA1 expr act: qHTS Assay to Identify Small Molecule Activators of BRCA1 Expression; MCF7-BRCA1-FFLuc reporter, luminescence, 48 h; response scale: scaled: vehicle 0%, 10 µM genistein 100%; Potency, µM (top dose mostly 46.1 µM), actives largely listed as activators; 1.1% of 380,000 active; also: nearly all actives have a fitted effect of over 80% in size
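Luminescence from a BRCA1-driven firefly luciferase in MCF7 cells was the read-out, taken 15 min after substrate addition following 48 h compound exposure at 37 °C. Data were normalized to a 10 microM genistein control and DMSO vehicle.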
mIDH1 inhibitor: qHTS for Inhibitors of mutant isocitrate dehydrogenase 1 (IDH1): qHTS; Isocitrate dehydrogenase [NADP] cytoplasmic (Homo sapiens), O75874; IDH1-R132H enzyme, NADPH consumption, diaphorase/resazurin fluorescence; Potency, µM (titrated, usually from 76.6 µM), actives largely listed as inhibitors; 0.093% of 390,000 active; also: nearly all actives have a fitted effect of over 65% in size
Target sequence (O75874 whole entry R132H, stated change not applied): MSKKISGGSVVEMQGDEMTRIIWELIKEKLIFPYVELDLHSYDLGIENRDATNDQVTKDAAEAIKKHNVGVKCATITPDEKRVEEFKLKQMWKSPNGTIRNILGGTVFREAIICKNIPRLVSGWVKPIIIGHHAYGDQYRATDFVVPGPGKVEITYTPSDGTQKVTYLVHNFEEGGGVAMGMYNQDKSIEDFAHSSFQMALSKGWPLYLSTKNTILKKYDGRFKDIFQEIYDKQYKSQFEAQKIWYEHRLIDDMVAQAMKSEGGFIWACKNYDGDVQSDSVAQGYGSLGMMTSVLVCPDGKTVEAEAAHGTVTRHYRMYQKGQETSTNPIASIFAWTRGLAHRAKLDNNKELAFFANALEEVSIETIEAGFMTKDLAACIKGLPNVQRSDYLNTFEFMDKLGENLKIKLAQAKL
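IDH1-R132H (0.5 ug/mL dispensed) in pH 7.5 Tris buffer was preincubated 30 min with compound, then given a substrate mix of 0.016 mM NADPH and 2 mM alpha-KG for 80 min at room temperature; remaining NADPH was read by diaphorase/resazurin fluorescence.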
gsp agonist: qHTS for Agonist of gsp, the Etiologic Mutation Responsible for Fibrous Dysplasia/McCune-Albright Syndrome: qHTS; gsp mutant cells, cAMP HTRF, 30 min; 0.13% of 340,000 active; Potency, µM (doses to about 76.9 µM), most hits filed as activators; active = well fitted activation curve with a large enough effect; inconclusive = small, poorly fitted or top-dose-only effect, or another doubt; inactive = no such curve, though single readings can be large or run the other way; cell line not stated here;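 also: phosphodiesterase inhibitor Ro 20-1724 added with compounds to block cAMP breakdown; nearly all actives have a fitted effect of over 60% in size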
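Cells stably selected in G418 were plated at 2000/well, grown 16-24 hr, then given compounds in DMSO with the PDE inhibitor […] (300 uM solution added) for 30 min at 37C; cAMP was read by HTRF.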
IL-2 act: qHTS of IL-2 Activators; AID 652025, 2013; IL-2 activation reporter assay, cell-based qHTS; stimulated with anti-CD3/CD4/CD28 beads; in transgenic mouse T cells; 0.065% of 360,000 active; activation, % (series mostly up to about 46 µM); in the data active = activation above about 50%; inconclusive = mostly about 30% to 49%
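Quantitative HTS in unstimulated transgenic mouse T cells, with memory T cells as non-tolerant control and PMA/ionomycin as tolerance-bypass control. Compound pretreatment lasted 60 minutes before 18 h bead stimulation; EGFP/DsRed fluorescence read.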
A number is an active result; i = inactive; ? = inconclusive; nt = no result given; [ ] = remark or other dose. Unless noted, calls follow the shape of the dose curve; as a rule, active = well fitted curve in the direction sought with a large enough effect; inconclusive = small, poorly fitted or top-dose-only effect, or another doubt; inactive = no such curve, though single readings can be large; an effect the other way counts as inactive or inconclusive.

SMILES | gsp antag | BRCA1 expr act | mIDH1 inhibitor | gsp agonist | IL-2 act
CCC(Sc1nc2nccnc2c(=O)n1Cc1ccc(F)cc1)C(=O)NC1CCCCC1 (configuration not stated) | nt | nt | i | nt | nt
COc1cccc(C(c2nnnn2C(C)(C)C)N2CCN(C/C=C/c3ccccc3)CC2)c1OC (configuration not stated) | nt | i | nt | nt | i
O=c1c2ccccc2nc2ccc(NCc3cccs3)nn12 | i | 11.2µM | i | i | i
Cc1ccc(NC(=O)N2CCc3ccccc3C2)cc1C | i | 10µM | i | i | i
CCc1nc(SCc2ccc(F)cc2)[nH]c(=O)c1C#N | 35µM | i | i | i | i
O=C(O)c1ccc2noc(-c3ccccc3)c2c1 | i | 4µM | i | i | i
Cc1cc(C)c(S(=O)(=O)N2CCOC2CNC(=O)C(=O)NCc2ccccn2)c(C)c1 (configuration not stated) | i | i | i | i | i
S=C(Nc1ccc(Br)cc1)NC1CCCCC1 | i | 10µM | i | i | i
CCOC(=O)[C@]12CCCC=C1N(Cc1ccco1)C(=O)[C@H](CC(=O)NCC13CC4CC(CC(C4)C1)C3)C2 | nt | i | nt | nt | i
O=S(=O)(c1ccc(Br)cc1)N1CCCN(Cc2cccc(F)c2)CC1 | i | i | i | i | i
COCc1cc(C)n(CC(=O)Nc2ccc(NC(C)=O)cc2)c(=O)c1C#N | nt | nt | i | nt | nt
CCCc1ccc2oc(C(=O)NCCc3cnn(C)c3)c(C)c2c1 | i | 8.91µM | i | i | i
Fc1ccc(C2CC(c3ccccc3)Nc3ncnn32)cc1 (configuration not stated) | 11µM | i | i | i | i
Cc1ccc(OCC(=O)Nc2ccc(Cl)cc2)c([N+](=O)[O-])n1 | i | 11µM | i | i | i
O=C(CCN1C(=O)c2cccc3cccc(c23)C1=O)NC1CCS(=O)(=O)C1 (configuration not stated) | i | 10µM | i | i[15.4 µM] | i
CC1=NN(c2ccccc2)C(=O)/C1=C\C=C1/N(C)c2ccccc2C1(C)C | ? | i | i | i | i
COc1ccc(CNC(=S)N/N=C(/C)c2ccccc2)cc1 | i | 7.1µM | i | i[15.4 µM] | i
CCOc1ccc(NC(=O)CSc2nc3ccsc3c(=O)n2C(C)CC)cc1 (configuration not stated) | nt | nt | i | nt | nt
CCCCc1ccc(-c2csc(/C(C#N)=C\c3ccco3)n2)cc1 | i | 10µM | i | i[15.4 µM] | i
COc1cccc(Nc2nc3ccc(OC)cc3s2)c1 | i | 4.5µM | i | i[15.4 µM] | i
CCc1c(C)nc2cc(-c3ccc(OC)cc3)[nH]n2c1=O | i | 8.9µM | i | i | i
COc1ccccc1N1CCN(C(=O)/C=C/c2ccco2)CC1 | i | i | i | i | i
CN(C)S(=O)(=O)c1cccc(NC(=O)COC(=O)c2cc3ccccc3oc2=O)c1 | i | 10µM | i | i[15.4 µM] | i
COc1ccccc1NC(=S)N/N=C/c1ccc(O)cc1 | i | 3.2µM | i | i | i
Cc1ccc(-c2onc3ccc(C(=O)O)cc23)cc1 | i | i | i | i | i
SMILES | gsp antag | BRCA1 expr act | mIDH1 inhibitor | gsp agonist | IL-2 act
CC(=O)n1nc(-c2ccco2)nc1SCc1ccccc1 | i | 11µM | i | i | i
CN(C)CCNC(=O)C1Cc2c(-c3ccccc3Oc3ccccc3)ccnc2O1 (configuration not stated) | nt | i | nt | nt | i
O=C(COc1ccc(-c2nnco2)cc1)Nc1c(F)cccc1F | i | i | i | i[15.4 µM] | i
COc1ccc(C(C(=O)NC2CCCCC2)N(C(=O)c2snc(C(N)=O)c2N)c2ccc(OC)cc2OC)cc1 (configuration not stated) | i | i | i | i | i
O=C(NC1CCCCC1)c1ccc2ccccc2c1 | nt | 3.2µM | i | i | i
O=C(c1ccc2c(=O)n(Cc3ccco3)c(=S)[nH]c2c1)N1CCN(Cc2ccc3c(c2)OCO3)CC1 | nt | i | nt | nt | nt
Fc1ccc(Nc2ccc(-c3ccc(F)cc3)nn2)cc1 | i | 5.6µM | i | i | i
CCOc1ccccc1Nc1ncnc2c1c(-c1ccccc1)cn2-c1ccc(OC)cc1 | nt | nt | i | nt | nt
CCCOc1ccc(C2C(C(=O)c3cc4ccccc4o3)=C(O)C(=O)N2c2cc(C)on2)cc1OC (configuration not stated) | i | i | i | 7.08µM | i
Cc1cc(-c2ccccc2)c2c3c(c(-c4ccccc4)n2n1)c(=O)n(C)c(=O)n3C | i | i | i | i | 70.2
Cc1ccc(/C(O)=C2/C(=O)C(=O)N(c3ccccn3)C2c2ccc(F)cc2)cc1 (configuration not stated) | i | ? | i | ? | i
CCC(=O)N1CCc2cc(CNS(=O)(=O)c3ccc(Cl)s3)ccc21 | nt | nt | i | nt | nt
CCCOC(=O)c1ccc(NC(=O)c2cnccn2)cc1 | i | 10µM | i | i | i
O=C(CNC(=O)c1ccc([N+](=O)[O-])cc1)c1ccccc1 | i | 6.3µM | i | i | i
COc1ccc(CCNC(=O)c2ccc(-c3ccc([N+](=O)[O-])cc3)o2)cc1OC | 32µM | i | i | i | i
CCCCOc1ccc(C(=O)N2CCCCCC2)cc1 | i | i | i | i | i
CCn1c(SCC(=O)N2CCc3ccccc3C2)nc2c1c(=O)n(C)c(=O)n2C | i | i | i | ? | i
Cc1c(C(=O)N(C)C)sc2c1c(=O)n(-c1ccccc1C(F)(F)F)c(=O)n2Cc1ccccc1C#N | nt | nt | i | nt | nt
Cc1cc(C)cc(-n2ccnc2SCC(=O)Nc2ccc(C)c(Cl)c2)c1 | nt | i | i | nt | nt
Cc1cccc(-n2c(-c3ccco3)n[nH]c2=S)c1 | i | i | i | 6.3µM | i
Cc1ccccc1C(=O)N1CCN(c2ccc(NC(=O)c3ccc4c(c3)OCCO4)cc2)CC1 | 35µM | i | i | i[15.4 µM] | i
CC(C)(C)n1ncc2c(=O)n(CC(=O)c3ccc(Cl)cc3)cnc21 | i | 2.2µM | i | i | i
COc1cccc(-c2csc(NC(C)=O)n2)c1 | i | 13µM | i | i | i
CCNC(=O)C1(C)CCN1CCC(=O)c1ccc(Br)cc1 (configuration not stated) | nt | i | nt | nt | i
O=C(NCCc1ccccc1)C1Cc2c(-c3ccccc3Oc3ccccc3)ccnc2O1 (configuration not stated) | nt | i | nt | nt | i
SMILES | gsp antag | BRCA1 expr act | mIDH1 inhibitor | gsp agonist | IL-2 act
CNc1cncc(-c2c(OC)cccc2OC)n1 | nt | i | nt | nt | i
C/C(=N\NC(=O)c1sccc1C)c1ccncc1 | i | ? | i | ? | i
CCOC(=O)C(=O)/C(C#N)=C/Nc1ccc(F)cc1 | i | i | i | i | i
COc1ccc(CN2CCN(Cc3cc4ccccc4o3)CC2CCO)cc1C (configuration not stated) | i | i | i | i | i
Cc1ccc(S(=O)(=O)N2CCN(c3nc(-c4ccnnc4)nc4ccccc34)CC2)cc1 | nt | i | nt | nt | nt
COc1ccc(C(=O)NC2CCCCC2)cc1S(=O)(=O)N1CCOCC1 | i | i | i | i | i
Cc1cccc(Cl)c1NC(=O)N1CCN(c2ccnc3cc(Cl)ccc23)CC1 | 28µM | i | i | i | i
CCCOc1ccc(C(=O)Nc2ccc3c(c2)OCO3)cc1 | i | 3.2µM | i | i | i
Cn1nnc2c(N3CCN(c4ccc(F)cc4)CC3)ncnc21 | nt | nt | i | nt | nt
COc1ccc2oc(=O)c(C(=O)Nc3cccc(C)c3)cc2c1 | i | 3.2µM | i | i | i
C/C(=N\NC(=S)NCc1ccccc1)c1ccccc1 | i | ? | i | ? | i

Source: PubChem
